Experimental data: PubChem BioAssay (NCATS)
Inconclusive results are not listed. The source made the active and inactive calls. Calls come from the whole dose curve; as a rule, active = well fitted curve in the direction sought with a large enough effect; inconclusive = small, poorly fitted or top-dose-only effect, or another doubt; inactive = no such curve, though single readings can be large; an effect the other way counts as inactive or inconclusive.

Experiments:
[1] = tested on: Zika virus NS2B-NS3 protease (linked construct); experiment: Primary screen NINDS Rhodamine qHTS for Zika virus inhibitors (AID 1347160); note: nearly all actives have a fitted effect of over 55% in size; note: potency is the fitted concentration of half-maximal effect
In short: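 Purified NS2B-NS3 protease with the NS2B hydrophilic domain joined by a flexible linker (25 nM) in 10 mM Tris-HCl pH 8.0, 0.01% Tween 20, preincubated 15 min at RT with compound; Rhodamine110 peptide substrate 1.5 µM; fluorescence change over 15 min; 4-parameter Hill fit.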

[2] = UWB1.289 Cancer Cell Toxicity qHTS against the NCATS CANVASS Library (AID 1347347); note: nearly all actives have a fitted effect of over 60% in size; note: potency is the fitted concentration of half-maximal effect
In short: (§1)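 Viability was assessed by adding CellTiter-Glo reagent to treated cultures and reading luminescence after 15min at room temperature. Treatment lasted 72 h at 37 degrees C/5% CO2, using an 11-point series on 1000 cells/well.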

[3] = SW1088 Cancer Cell Toxicity qHTS against the NCATS CANVASS Library (AID 1347350); note: nearly all actives have a fitted effect of over 75% in size; note: potency is the fitted concentration of half-maximal effect
In short: as §1

[4] = U-118MG Cancer Cell Toxicity qHTS against the NCATS CANVASS Library (AID 1347351); note: potency is the fitted concentration of half-maximal effect
In short: as §1

[5] = A2780 Cisplatin Sensitive Ovarian Cancer Cell Toxicity qHTS against the NCATS CANVASS Library (AID 1347353); note: nearly all actives have a fitted effect of over 60% in size; note: potency is the fitted concentration of half-maximal effect
In short: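 A2780 cisplatin-sensitive cells (750 per well) were seeded, left 4 h at 37 °C, then pin-dosed in an 11-point series. After 72 h at 37 °C/5% CO2, viability was measured as ATPLite luminescence.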

[6] = HEK-293 Cancer Cell Toxicity qHTS against the NCATS CANVASS Library (AID 1347355); note: nearly all actives have a fitted effect of over 65% in size; note: potency is the fitted concentration of half-maximal effect
In short: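 Cells were seeded at 1000 per well and allowed to settle 4 hours at 37 degrees C before pin transfer of compounds as an 11-point series. Viability was read by CellTiter-Glo luminescence after 72 hours' exposure.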

[7] = HEK293 18hr Apoptosis Induction qHTS against the NCATS CANVASS Library (AID 1347357)
In short: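 Caspase-3/7 luminescence (DEVD substrate, Caspase-Glo) after 18 h compound exposure of HEK293 cells, 500 cells/well; 11-point series; doxorubicin titration as control.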

[8] = HPAF-II 18hr Apoptosis Induction qHTS against the NCATS CANVASS Library (AID 1347360)
In short: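 Caspase-Glo 3/7 luminescence (DEVD substrate) after 15 min RT; HPAF-II, 500 cells/well, 18 h compound exposure at 37 degrees C, qHTS series; doxorubicin control 0.1nM - 4uM.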

[9] = HEK293 12hr Apoptosis Induction qHTS against the NCATS CANVASS Library (AID 1347361)
In short: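 500 HEK293 cells/well; cpds pin-transferred, 11-pt conc series; 12 h, 37 degrees C/5% CO2; Caspase-Glo 3/7 added, 15 min RT dark; luminescence.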

[10] = tested on: NAD(P)H diaphorase (Clostridium kluyveri); experiment: Diaphorse counterscreen qHTS: Assay Interference Panel against the NCATS CANVASS Library (AID 1347362)
In short: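 Counterscreen for coupling-enzyme interference: resorufin fluorescence from resazurin/NADH turnover, read after 5 min at room temperature. Compounds were tested over an 11-point series after 15 min dark preincubation with diaphorase in PBS-Tween.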

[11] = molecular target: Luciferin 4-monooxygenase (Photinus pyralis) (UniProt P08659); experiment: Firefly luciferase counterscreen qHTS: Assay Interference Panel against the NCATS CANVASS Library (AID 1347363); note: series mostly up to about 57 µM
Sequence of Luciferin 4-monooxygenase (Photinus pyralis) (P08659 whole entry, looked up): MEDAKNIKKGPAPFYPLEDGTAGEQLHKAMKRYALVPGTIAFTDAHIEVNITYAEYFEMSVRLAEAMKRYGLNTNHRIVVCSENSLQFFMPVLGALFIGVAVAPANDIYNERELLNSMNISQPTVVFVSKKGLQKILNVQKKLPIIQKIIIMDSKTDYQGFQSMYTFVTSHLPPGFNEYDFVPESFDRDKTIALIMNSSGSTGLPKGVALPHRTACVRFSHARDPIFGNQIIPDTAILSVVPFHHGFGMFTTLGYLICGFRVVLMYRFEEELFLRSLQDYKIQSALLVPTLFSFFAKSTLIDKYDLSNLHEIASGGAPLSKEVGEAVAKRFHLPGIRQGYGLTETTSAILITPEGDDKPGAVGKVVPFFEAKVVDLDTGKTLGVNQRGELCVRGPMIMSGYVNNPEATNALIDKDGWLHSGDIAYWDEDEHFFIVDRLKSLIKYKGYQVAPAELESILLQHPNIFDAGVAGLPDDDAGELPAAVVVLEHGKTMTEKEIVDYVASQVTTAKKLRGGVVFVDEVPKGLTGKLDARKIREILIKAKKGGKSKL
In short: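 Luminescence inhibition readout: compounds (11-point qHTS) sat 15 min at room temperature with substrate mix (0.013 mM luciferin and ATP), then firefly luciferase was added and signal read 5 min later.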

[12] = qHTS for ATAD5 Agonist screened against the NCATS CANVASS Library (AID 1347367); note: potency is the fitted concentration of half-maximal effect
In short: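 Luminescence read-out: ATAD5-driven luciferase in stably transfected HEK 293T cells, which rises post-transcriptionally with DNA damage. Cells were exposed 16hr at 37C to test compound; a CellTiter-Fluor fluorescence read (1hr) measured viability first.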

[13] = molecular target: Nuclear receptor subfamily 1 group I member 3 (Homo sapiens) (UniProt Q14994); experiment: qHTS for Constitutive Androstane Receptor (CAR) Agonist screened against the NCATS CANVASS Library (AID 1347373);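 note: every well also contained 1.5 µM PK11195 alongside the test compound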
Sequence of Nuclear receptor subfamily 1 group I member 3 (Homo sapiens) (Q14994 whole entry, looked up): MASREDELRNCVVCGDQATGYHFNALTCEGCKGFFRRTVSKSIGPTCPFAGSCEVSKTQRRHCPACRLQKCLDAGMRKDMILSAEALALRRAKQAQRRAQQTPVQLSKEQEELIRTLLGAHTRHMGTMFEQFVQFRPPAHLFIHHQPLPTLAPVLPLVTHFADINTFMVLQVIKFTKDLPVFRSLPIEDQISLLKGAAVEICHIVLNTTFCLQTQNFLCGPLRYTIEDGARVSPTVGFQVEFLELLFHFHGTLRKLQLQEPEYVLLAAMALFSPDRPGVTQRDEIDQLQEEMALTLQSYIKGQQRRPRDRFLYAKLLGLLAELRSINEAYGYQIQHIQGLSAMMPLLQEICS
In short: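 HepG2 cells stably expressing hCAR and a CYP2B6-2.2kb luciferase reporter were treated for 24hr at 37C with compounds (11-point qHTS) in the presence of 1.5uM PK11195. Reporter activation was read by ONE-Glo luminescence.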

[14] = 10-beta competent E. coli microbial cell viability qHTS against the NCATS CANVASS Library (AID 1347376); note: series mostly up to about 46 µM
In short: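 10-beta competent E. coli (0.9 OD culture diluted to 0.2 OD) exposed to compounds in an 11-point qHTS series, incubated overnight at 37C, 5% CO2. Viability read as ATP by BacTiter-Glo luminescence after 20 min at room temperature.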

[15] = qHTS for H2AX Agonists against the NCATS CANVASS Library (AID 1347378)
In short: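 TR-FRET readout (ex 320 nm, em 665/620 nm ratio) of phospho-H2AX (S139) in CHO-K1 lysates. Cells treated 3 hr at 37C with compound titration, 0.76% DMSO; lysis 30 min, antibody detection 24 hr at RT.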

[16] = Inflammasome Signaling qHTS Counterscreen: IL-1-beta AlphaLISA counterscreen against the NCATS CANVASS Library (AID 1347381);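 note: cell-free check with purified IL-1β in medium and no THP-1 cells; series mostly up to about 57 µM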
In short: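 To flag interference with the AlphaLISA read-out, a known amount of purified IL-1-beta (4 pg) replaced cell supernatant. Detection used anti-IL-1-beta acceptor beads, biotinylated antibody and streptavidin donor beads at room temperature.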

[17] = Cytotoxicity qHTS for assessment of Hepg2 cells membrane integrity screened against the NCATS CANVASS Library (AID 1347387)
In short: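 HepG2 cells (2000/well) attached overnight at 37C, then received compounds in an 11-point series at 0.59 nM - 46 uM final for 5 hr. LDH release was detected fluorometrically (ex 560/em 590 nm) with CytoTox-ONE reagent after 10 min at room temperature.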

[18] = qHTS assay for small molecule disruptors of mitochondrial membrane potential screened against the NCATS CANVASS Library (AID 1347389); note: nearly all actives have a fitted effect of over 60% in size; note: potency is the fitted concentration of half-maximal effect
In short: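 HepG2 cells (2,000/well) were plated overnight at 37C, exposed to compound for 1 hr at 37C/5% CO2, then loaded with Mito-MPS dye for 30 min. Depolarization was read as a drop in red (590 nm) to green (535 nm) fluorescence ratio.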

[19] = Vero-766 cells viability qHTS against the NCATS CANVASS Library: Counterscreen for Zika virus inhibition assay (AID 1347394); note: nearly all actives have a fitted effect of over 60% in size; note: potency is the fitted concentration of half-maximal effect
In short: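 CellTiter-Glo luminescence, lower signal indicating cytotoxicity. Vero 766 cells without Zika virus, 1000 cells/well, plated overnight, then treated 72 h at 37C across an 11-point series.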

[20] = Viability qHTS for inhibitors of the SERCaMP assay screened against the NCATS CANVASS Library (AID 1347400); note: nearly all actives have a fitted effect of over 70% in size; note: potency is the fitted concentration of half-maximal effect
In short: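 SH-SY5Y-GLuc SERCaMP MJH297-derived cells (1000 cells/well) were pre-incubated 4 h at 37C, then exposed to compounds for 48 h. Viability was read as CellTiter-Glo luminescence; bortezomib served as positive control.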

Measured: Potency

CCN1C[C@]2(C)CC[C@@H](O)[C@]34C1[C@H](C[C@H]23)C12CCC(CC14)[C@](O)(CO)[C@H]2O (stereo partly drawn)
inactive: all assays above

CC(=O)N[C@H]1CCN2CCC[C@H]12
inactive: all assays above

CO[C@@H](/C=C/CC/C=C/C(=O)O)[C@@H](O)[C@H](C)/C=C(\C)[C@@H](O)[C@H](C)C(=O)CCCC1CC(=O)NC(=O)C1
inactive: all assays above

CC1=CC2CC[C@@H]3[C@@H](C)C[C@H](C)[C@@H](C1)N23 (stereo partly drawn)
inactive: all assays above

CCC[C@H]1CC[C@H]2[C@H](C)CCC[C@H]2N1
inactive: all assays above

CNCCc1ccc(O)cc1
inactive: all assays above

COc1ccc(C23Oc4cc(OC)cc(OC)c4[C@](O)([C@H](c4ccccc4)C2C(=O)NCCCCNC(=O)c2ccccc2)[C@@H]3O)cc1 (stereo partly drawn)
active: [1] 49.3 µM
inactive: all other assays above

CC[N@@+]1([O-])C[C@]2(C)CC[C@@H](O)[C@@]34C5C[C@H]6CC[C@@]5(C(C[C@H]23)C41)[C@H](O)[C@@]6(O)CO (stereo partly drawn)
active: [1] 49.3 µM
not listed: [7]
inactive: all other assays above

O=C(c1ccccc1O)c1[nH]c(Cl)c(Cl)c1-n1c(C(=O)c2ccccc2O)cc(Cl)c1Cl
active: [1] 2.47 µM | [2] 3.75 µM | [3] 0.749 µM | [4] 6.68 µM | [5] 3.72 µM | [6] 4.18 µM | [18] 0.0933 µM | [19] 1.32 µM | [20] 19.1 µM
inactive: all other assays above

COC(=O)C1=C2Nc3ccccc3[C@@]23CCN2CC(C(C)=O)C1C[C@H]23 (stereo partly drawn)
active: [1] 55.3 µM
inactive: all other assays above

CCCCC[C@@H]1OC(=O)[C@@H](C)N(C)C(=O)[C@H](CCCCC)OC(=O)C(C)N(C)C(=O)[C@H](CCCCC)OC(=O)[C@@H](C)N(C)C(=O)[C@H](CCCCC)OC(=O)C(C)N(C)C1=O (stereo partly drawn)
active: [1] 11 µM | [2] 13.3 µM | [3] 6.68 µM | [4] 14.9 µM | [5] 7.43 µM | [6] 4.18 µM | [18] 4.17 µM | [19] 20.9 µM | [20] 38.1 µM
inactive: all other assays above

CNCCc1ccccc1
inactive: all assays above

CCC(=O)CCCCC[C@@H]1NC(=O)[C@H]2CCCCN2C(=O)[C@H]([C@@H](C)CC)NC(=O)[C@H](Cc2cn(OC)c3ccccc23)NC1=O
active: [1] 13.9 µM | [2] 2.11 µM | [3] 2.66 µM | [4] 0.53 µM | [5] 1.05 µM | [6] 0.935 µM | [12] 1.86 µM | [19] 1.86 µM | [20] 3.81 µM
inactive: all other assays above

c1ccc2c3c([nH]c2c1)CNCC3
active: [3] 26.6 µM
not listed: [4]
inactive: all other assays above

CCN1C[C@]2(C)CC[C@H](O)[C@]34C1C(C[C@H]23)[C@@]12CC[C@H](CC14)[C@](O)(COC(=O)c1ccc(OC)c(OC)c1)[C@H]2O (stereo partly drawn)
not listed: [5] | [6]
inactive: all other assays above

CNCCc1c[nH]c2ccccc12
not listed: [3]
inactive: all other assays above

CCCC[C@@H]1CC[C@H]2CCCC(CCC)N12 (stereo partly drawn)
active: [1] 49.3 µM
not listed: [2]
inactive: all other assays above

CO[C@@H](/C=C/CC/C=C/C(=O)O)[C@@H](O)[C@H](C)[C@@H](O)/C(C)=C/[C@H](C)C(=O)CCCC1CC(=O)NC(=O)C1
not listed: [1]
inactive: all other assays above
